# Assay outcomes deposited in PubChem BioAssay by National Center for Advancing Translational Sciences (NCATS).
# Rows were chosen to be rich in hits. Some 1.4% of all compounds tested hit in one or more screens of this group.
# BRCA1 expr up = increases BRCA1 expression; MCF7-BRCA1-FFLuc reporter, luminescence, 48 h; response scale: scaled: vehicle 0%, 10 µM genistein 100%; AID 624202; Potency, µM (titrated, usually from 46.1 µM), inactives show at the highest dose activation, most hits filed as activators; actives 1.1% (n = 380,000); also: potency is read from the fitted curve at half-maximal effect; nearly all actives have a fitted effect of over 80% in size
#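 Using MCF7 cells harboring a BRCA1 firefly luciferase reporter, plated 2 h before compound pinning, the screen measured luminescence after 48 h incubation. Responses were normalized to DMSO and 10 microM genistein, then fitted for concentration-effect.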
# p53 reactivation = re-activators of mutant p53. AID 504706. Potency, µM (titrated, usually from 92.2 µM), for the others: top-dose activity change, positive = activation, actives largely listed as activators. H1299 p53-A138V BP100-luciferase reporter, luminescence, 24 h. actives 0.063% (n = 320,000); also: potency is read from the fitted curve at half-maximal effect; % of control where 0% means no effect; nearly all actives have a fitted effect of over 45% in size
#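 H1299 (p53-null), stable ts p53-A138V + BP100-Luc; 1000 cells/well, Opti-MEM/10% FBS; cpd 4 pt, 1:5; 24 h, 37 deg C, 5% CO2; detection reagent 10 min RT; luminescence.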
# N370S GC mod = inhibitors or activators of N370S glucocerebrosidase for Gaucher disease | P04062 | N370S GC spleen homogenate, 4MU-glucoside fluorescence | Potency, µM (highest dose often 59.4 µM), without a hit: top-dose activity change, negative = inhibition, most hits filed as inhibitors | actives 0.092% (n = 330,000) | AID 2101;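 also: potency is read from the fitted curve at half-maximal effect; 0% = full enzyme activity and -100% = no enzyme basal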
# TSHR antagonist = blocks TSH signaling through the human TSH receptor | P16473 | TSHR-expressing cells, TSH-stimulated cAMP HTRF, 2 h; hits give low values | activity change, negative = inhibition, % at 11.5 µM | actives 0.2% (n = 330,000) | AID 504810;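 active = activity change below a set negative limit, meaning inhibition stronger than a set level, cut at about -70% in these data; inconclusive = activity change between two set negative limits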; also: % is scaled to controls: 0 for no effect and ±100 for the full control effect
# Target sequence (P16473 whole entry, looked up): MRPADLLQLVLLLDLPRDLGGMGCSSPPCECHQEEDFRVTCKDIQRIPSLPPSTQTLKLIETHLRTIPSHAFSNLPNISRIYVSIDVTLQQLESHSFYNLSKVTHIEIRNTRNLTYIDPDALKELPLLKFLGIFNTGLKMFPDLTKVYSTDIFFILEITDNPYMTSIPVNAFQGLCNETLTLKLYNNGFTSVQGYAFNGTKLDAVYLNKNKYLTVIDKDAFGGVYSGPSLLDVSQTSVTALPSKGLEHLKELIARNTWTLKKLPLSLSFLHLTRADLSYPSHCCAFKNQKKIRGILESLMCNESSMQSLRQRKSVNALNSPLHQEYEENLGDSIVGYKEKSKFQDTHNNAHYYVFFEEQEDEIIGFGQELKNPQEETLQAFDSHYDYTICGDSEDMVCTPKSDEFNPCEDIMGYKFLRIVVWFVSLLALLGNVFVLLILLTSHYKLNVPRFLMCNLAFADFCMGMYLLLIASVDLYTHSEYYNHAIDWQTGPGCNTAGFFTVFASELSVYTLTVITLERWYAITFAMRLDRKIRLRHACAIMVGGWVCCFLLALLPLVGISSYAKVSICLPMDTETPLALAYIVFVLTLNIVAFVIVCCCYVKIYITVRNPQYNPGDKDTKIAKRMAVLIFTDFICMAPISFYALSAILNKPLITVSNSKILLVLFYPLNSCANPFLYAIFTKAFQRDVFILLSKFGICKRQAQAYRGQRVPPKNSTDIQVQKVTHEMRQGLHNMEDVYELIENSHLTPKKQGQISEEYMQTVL
#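 TSHR-expressing cells, 200/well, pre-treated with compound, then stimulated with EC80 TSH (4nM final) for 2 hours at 37 deg C. cAMP measured by competitive HTRF: anti-cAMP cryptate antibody in lysis buffer plus cAMP-d2, read after 30 minutes at room temperature.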
# GLS inhibitor = blocks human kidney-isoform glutaminase activity | O94925 | AID 624170 | Potency, µM (doses to about 45.5 µM), for inactives: top-dose activity change, negative = inhibition, hits mostly inhibitors | GLS enzymatic activity, qHTS titration | actives 0.21% (n = 410,000); also: potency is read from the fitted curve at half-maximal effect; % is scaled to controls: 0 for no effect and ±100 for the full control effect
#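 Assay buffer: 45 mM KH2PO4 pH 8.2, 0.02% Tween-20. hKGA acts on L-glutamine (1 mM solution added); product glutamate is reported by an oxidase/peroxidase Amplex Red coupling, with fluorescence taken at baseline and 30 min.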
# TCR activator = T cell receptor activation | Potency, µM (top dose mostly 9.22 µM), inactives show at the highest dose activation of IL-2 secretion, actives largely listed as activators | 330,000 tested, under 10 active | AID 504894 | primary human leukocytes, anti-CD3, IL-2 HTRF, 48 h; also: % of control where 0% means no effect
#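 IL-2 produced over 48 hr by a-CD3 bead-stimulated primary human leukocytes exposed to compounds was detected with a homogeneous time-resolved FRET immunoassay, 665nm acceptor signal after 320nm excitation.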
# * = called active by the depositor; ? = inconclusive; . = no result given; [ ] = remark or other dose. Unless noted, calls follow the shape of the dose curve; as a rule, active = well fitted curve in the direction sought with a large enough effect; inconclusive = small, poorly fitted or top-dose-only effect, or another doubt; inactive = no such curve, though single readings can be large; an effect the other way counts as inactive or inconclusive.
SMILES,BRCA1 expr up,p53 reactivation,N370S GC mod,TSHR antagonist,GLS inhibitor,TCR activator
O=c1oc2ccccc2c(NC2CCCCC2)c1NS(=O)(=O)c1ccc(Br)cc1,-42%,-6%,5%,17,25%,-3%
COc1ccc(-n2c(C)cc(C(=O)COC(=O)c3ccc(O)cc3O)c2C)cc1,0%,?,.,-74*,13%,-8%
Nc1nc(-c2ccc3c(c2)CCCC3)cs1,3.2µM*,?,-2%,-5,8%,-4%
NC(=O)C1CCN(c2nc(-c3cccc(Cl)c3)cs2)CC1,4µM*,4%,.,-7,23%,-3%
O=C(CNC(=O)C1CCCCC1)OCC(=O)c1ccc([N+](=O)[O-])cc1,0%,.,.,.,.,.
O=S(=O)(O)c1ccc2c(c1)-c1nc-2nc2[nH]c(nc3nc(nc4[nH]c(n1)c1ccc(S(=O)(=O)O)cc41)-c1ccc(S(=O)(=O)O)cc1-3)c1ccc(S(=O)(=O)O)cc21,.,.,-3%,.,.,.
Cc1ccc(CSc2nnc(-c3ccccn3)n2C)cc1,?,?,1%,-2,-1%,1%
CN(C(=O)c1ccc(-c2ccccc2)cc1)C1CCCCC1,2.8µM*,.,.,.,-4%,-3%
Cc1cc(C(=O)NCc2cccs2)cs1,10µM*,24%,5%,10,-3%,0%
Cc1ccc(S(=O)(=O)N(C)CCN(C)c2nc(-c3cccs3)nc3ccccc23)cc1,10%,.,.,.,.,.
Cc1ccc(N/C=C/c2onc(C)c2[N+](=O)[O-])cc1,6.3µM*,15%,1%,13,14%,9%
O=C(COc1ccccc1C(=O)Nc1ccccc1)Nc1ccc(-c2ccccc2)cc1,38%,.,.,.,.,.
COc1cc(/C=C2\SC(=O)N(CC(=O)Nc3ccc(C)cc3)C2=O)cc(Cl)c1OCC(=O)O,9%,.,-5%,-10,7.1µM*,-12%
Nn1c(SCc2ccccc2)nc2ccccc21,3.2µM*,?,4%,6,-2%,9%
CCc1cccc(N(C)C(N)=Nc2cccc3ccccc23)c1,-2%,-7%,13µM*,13,61%,7%
COc1ccc(-c2csc(NC(=O)CSc3nc(SC)ns3)n2)cc1,-17%,?,?,-74*,-2%,3%[46.1 µM]
Cc1occc1C(=O)NCc1cccs1,-2%,4%,6%,27,5%,0%[46.1 µM]
Cc1ccc(OCC(=O)NC(=S)Nc2ccccn2)c(Br)c1,11µM*,3%,1%,-9,0%,-8%
O=C(Nc1ccc(Cl)cc1)C1=Cc2cc(Cl)ccc2OC1,-28%,-6%,4%,-23,5%,4%
COc1ccccc1C(=O)Nn1cnc2ccccc2c1=O,10µM*,25%,12%,11,2%,-4%
CC(=O)c1ccccc1S(=O)(=O)N1CCN(c2nc(-c3cccs3)nc3ccccc23)CC1,-30%,.,.,.,.,.
O=S(=O)(Nc1ccc(-c2csc(-c3ccccc3)n2)cc1)c1ccc(F)cc1,-83%,-14%,-1%,-15,6%,-1%
COc1ccc(CNc2ccnc(-c3ccccc3CN(C)C)n2)c(OC)c1,.,.,-13%,.,.,.
O=C(Nc1ccccc1Br)c1ccc(OC(=S)N2CCOCC2)cc1,7.9µM*,0%,-9%,-2,-7%,2%
O=[N+]([O-])c1cccc(-c2ccc(C(=S)N3CCOCC3)o2)c1,4.5µM*,?,18%,8,1%,0%
SMILES,BRCA1 expr up,p53 reactivation,N370S GC mod,TSHR antagonist,GLS inhibitor,TCR activator
Oc1ccc(Nc2ncnc3ccccc23)cc1,17%,.,-13%,10,5%,.
Oc1c(N=Nc2ccc(F)cc2)ccc2ccccc12,56%,.,3%,-7,-33%,1%
COc1ccc(-c2cc(-c3ccc(Cl)cc3)c(C#N)c(SCC(=O)O)n2)cc1,-30%,11%,?,-72*,?,3%
O=C(O)/C=C/c1ccc2ccccc2c1,4%,.,.,.,.,.
COc1ccccc1CNc1nc(-c2ccco2)nn1C(=O)c1ccccc1[N+](=O)[O-],.,.,.,.,-3%,.
O=C(CSc1nnnn1Cc1ccccc1)c1ccccc1,13µM*,20%,5%[2.35 µM],-8,11%,-4%
COc1ccco1,.,.,-2%,.,.,.
Clc1ccc(SCc2cn3ccccc3n2)cc1,5.6µM*,1%,-2%,-8,-6%,2%
CC1=CC(=O)C2=C(C)CC[C@H]3[C@H](C)C(=O)O[C@@H]3C12 (stereo partly drawn),.,.,-5%,.,.,.
O=C(Nc1ccccc1O)c1ccc(NC(=O)C2CC2)cc1,1.8µM*,?,-7%,-3,2%,3%
O=C(CCC(=O)c1ccc[nH]1)c1ccc(Cl)cc1,7.1µM*,26%,-9%,13,-4%,1%
O=C1c2ccccc2NC(c2ccccc2O)N1O (stereo not drawn),-37%,9%,5%,3,25%,-3%
Oc1ccccc1Nc1nc(NCc2ccco2)c2ccccc2n1,-24%,-1%,?,-14,15%,3%
COC(=O)[C@@H](NC(=O)Nc1ccc(C(C)=O)cc1)C(C)C,1%,2%,-2%,0,8%,0%
COc1ccc(-n2nc(C(=O)NCCc3ccc(OC)c(OC)c3)c3c4ccccc4n(C)c3c2=O)cc1,9%,.,.,.,3%,.
Cc1ccc(CONC(=O)c2cccc(C)c2)cc1,8.9µM*,6%,.,-7,3%,6%
COc1ccccc1/C=N/N1C(=O)C2C3C=CC(CC3)C2C1=O (stereo not drawn),0%,5%,-5%,-3,-2%,25%
CC(=O)c1cccc(NC(=O)CCCSc2ccccc2)c1,15%,5%,-9%,-81*,-10%,1%
CC1CCN(Cc2c(C(=O)N/N=C/c3cc(Cl)ccc3O)nnn2-c2nonc2N)CC1,-91%,1%,-7%,-100*,-4%,-2%
CCOC(=O)COc1ccc([N+](=O)[O-])cc1-c1ccnc2cc(-c3ccc(C)cc3)nn12,9%,.,.,.,8%,.
Cc1[nH]c2ccccc2c1N=Nc1cccc(C(=O)O)c1,3.2µM*,?,5%,-18,22%,-6%[46.1 µM]
COc1ccc2sc(NCc3ccccc3)nc2c1,2.8µM*,?,0%,0,16%,-8%
COc1ccc(OC)c(-c2cc(C(=O)Nc3cc(C)n(Cc4ccc(Cl)cc4)n3)no2)c1,-91%,20%,-19%,-2,1%,-20%
Cc1ccc(C(=O)Cc2cc3ccccc3oc2=O)c(C)c1,4µM*,?,-1%,4,-3%,-7%
Cc1cnc(C(=O)OCC(=O)NCc2ccccc2)cn1,4%,1%,4%,9,3%,-9%
CCOc1ccccc1NC(=O)c1nc(SCc2ccccc2F)ncc1Cl,10%,.,.,.,.,.
O=C(Nc1ccc(Cl)cn1)c1ccc(COc2ccccc2Br)o1,11µM*,9%,23%,-30,-6%,5%
CCCNC(=O)Cn1c(SCc2ccccc2C)nc2ccncc21,35%,.,.,.,.,.
CCOC(=O)C1CCN(C(=O)Cn2nc(CC)n3c(cc4occc43)c2=O)CC1,0%,.,.,.,-3%,.
CN(C)c1ccc2c(-c3ccccc3)c3ccc(=[N+](C)C)cc-3oc2c1,.,.,1%,.,.,.
